Screening data from PubChem BioAssay.
Compounds with a hit are over-represented: about 9% of the library has one in this group of screens.
PLK1 PBD block: qHTS for Inhibitors of PLK1-PDB (polo-like kinase 1 - polo-box domain): Primary Screen; hit rate 2.8% among 360,000; Potency, µM, hits mostly inhibitors; Serine/threonine-protein kinase PLK1 (Homo sapiens), P53350; AID 720504, 2013; Plk1 PBD binding of FITC phosphopeptide, fluorescence polarization; further: series mostly up to about 57 µM; nearly all actives have a fitted effect of over 65% in size
Target sequence (P53350 whole entry, looked up, the tested form may be a part): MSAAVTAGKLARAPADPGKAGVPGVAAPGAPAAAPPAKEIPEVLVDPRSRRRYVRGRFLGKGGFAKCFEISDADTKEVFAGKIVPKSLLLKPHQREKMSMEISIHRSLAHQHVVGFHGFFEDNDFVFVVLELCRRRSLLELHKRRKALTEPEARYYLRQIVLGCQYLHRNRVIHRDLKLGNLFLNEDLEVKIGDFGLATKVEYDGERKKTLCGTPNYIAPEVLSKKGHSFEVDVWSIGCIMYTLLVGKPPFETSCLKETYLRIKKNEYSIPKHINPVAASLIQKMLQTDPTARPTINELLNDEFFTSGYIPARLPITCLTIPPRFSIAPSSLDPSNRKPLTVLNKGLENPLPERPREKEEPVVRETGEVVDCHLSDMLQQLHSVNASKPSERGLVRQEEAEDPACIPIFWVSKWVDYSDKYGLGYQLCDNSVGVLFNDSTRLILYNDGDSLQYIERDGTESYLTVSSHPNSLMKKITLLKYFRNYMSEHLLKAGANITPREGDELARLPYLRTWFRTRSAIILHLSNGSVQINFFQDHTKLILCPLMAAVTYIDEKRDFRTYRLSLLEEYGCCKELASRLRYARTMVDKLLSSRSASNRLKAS
JMJD2A Tudor inh: qHTS Assay for Inhibitors of JMJD2A-Tudor Domain; Lysine-specific demethylase 4A (Homo sapiens), O75164; AlphaScreen JMJD2A-Tudor / H3K4me3 peptide binding; Potency, µM (series often up to 114 µM), actives largely listed as inhibitors; hit rate 4.4% among 390,000; AID 504339, 2011; further: nearly all actives have a fitted effect of over 50% in size
G9a inh: qHTS Assay for Inhibitors of Histone Lysine Methyltransferase G9a. hit rate 8.8% among 350,000. Histone-lysine N-methyltransferase EHMT2 (Homo sapiens), Q96KQ7. Potency, µM (highest dose often 102 µM), usual class: inhibitors. G9a H3K9 monomethylation, AlphaScreen, 2 h; further: nearly all actives have a fitted effect of over 75% in size
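G9a (20 nM) preincubated 15 min RT with compounds, then 500 nM biotinylated H3K9 peptide and 20 uM SAM added; 2 h RT reaction. Monomethyl-H3K9 product detected by AlphaScreen with anti-H3K9me1 antibody, streptavidin donor and anti-rabbit IgG acceptor beads.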
12-LOX inh: Primary qHTS assay for inhibitors of human arachidonate 12S-lipoxygenase (ALOX12): Round 2. Potency, µM (series often up to 108 µM), hits mostly inhibitors. purified 12hLO, xylenol orange hydroperoxide absorbance. AID 1671190, 2021. Polyunsaturated fatty acid lipoxygenase ALOX12 (Homo sapiens), P18054. hit rate 1.1% among 580,000
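Hydroperoxide product was detected by ferrous iron/xylenol orange as the 573 to 405 nm absorbance ratio. Arachidonic acid at 40 uM (final) was turned over for 30 min at room temperature by 150 nM human 12hLO, pH 7.0 Hepes buffer, after 15 min compound preincubation.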
HP1b chromo inh: HTS for Inhibitors of HP1-beta Chromodomain Interactions with Methylated Histone Tails; Chromobox protein homolog 1 (Homo sapiens), P83916; AlphaScreen HP1-beta / biotin-H3K9me3 peptide binding; Potency, µM (series often up to 114 µM), usual class: inhibitors; hit rate 0.56% among 390,000; AID 540317, 2011; further: nearly all actives have a fitted effect of over 70% in size
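AlphaScreen: HP1-beta (50 nM) preformed 30 min with biotin-H3(1-18)K9me3 peptide (50 nM) in PBS pH 7.4, 0.01% Tween-20. Compound added for 30 min at RT, then streptavidin donor/nickel chelate acceptor beads (10 ug/mL) for 30 min.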
BAZ2B block: qHTS Assay for Inhibitors of BAZ2B; Bromodomain adjacent to zinc finger domain protein 2B (Homo sapiens), Q9UIF8; AlphaScreen BAZ2B-H3K14Ac peptide displacement; Potency, µM (doses to about 114 µM), hits mostly inhibitors; hit rate 4.4% among 360,000; AID 504333, 2011; further: nearly all actives have a fitted effect of over 60% in size
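Complex of BAZ2B and biotin-H3K14Ac (50 nM apiece) forms over 30 min at RT, then faces library compounds up to 110 uM for another 30 min; AlphaScreen beads added, 20 min dark incubation, luminescence read.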
Numbers stand for hits; [ ] = remark or other dose. The call rests on the fitted dose curve; in most records, active means well fitted curve in the direction sought with a large enough effect; inconclusive means small, poorly fitted or top-dose-only effect, or another doubt; inactive means no such curve, though single readings can be large; an effect the other way counts as inactive or inconclusive.

COc1ccc(C(=O)NCC(C)NC(=O)c2ccc(OC)cc2)cc1 (stereo not given) was read as PLK1 PBD block inactive, JMJD2A Tudor inh inactive, 12-LOX inh inactive and HP1b chromo inh inactive.
`COC(=O)Cc1ccc(NC(=S)NCCSc2ccc(C)cc2)cc1` gave PLK1 PBD block inactive, JMJD2A Tudor inh inactive, G9a inh inconclusive, 12-LOX inh 44.7µM, HP1b chromo inh inactive and BAZ2B block inconclusive.
`Cc1ccc(C(=O)COC(=O)c2cnccn2)cc1[N+](=O)[O-]` gave PLK1 PBD block inactive, JMJD2A Tudor inh inconclusive, G9a inh inconclusive, 12-LOX inh inactive, HP1b chromo inh inactive and BAZ2B block inconclusive.
`Cc1ccc2c(CSc3nnnn3-c3ccccc3)cc(=O)oc2c1` gave 12-LOX inh inactive.
For O=C(O)c1ccc(CN2CC(CNC(=O)c3ccccc3)C3(C2)CN(c2ccccc2)C3)cc1 (stereo not given) the results were 12-LOX inh inactive.
Screening CCn1c(NC(=O)C2CCCCC2)nc2ccccc21 returned PLK1 PBD block inactive, JMJD2A Tudor inh inactive, G9a inh inactive, 12-LOX inh inactive, HP1b chromo inh inactive and BAZ2B block inactive.
`CCN(CC)S(=O)(=O)c1ccc(-c2cn3cc(Cl)ccc3n2)cc1` gave PLK1 PBD block 12µM, JMJD2A Tudor inh inconclusive, G9a inh inactive[12.7 µM], 12-LOX inh inactive, HP1b chromo inh inactive and BAZ2B block inactive.
For Clc1ccc(OCCCn2cncn2)cc1Cl the results were PLK1 PBD block inactive, JMJD2A Tudor inh 8.9µM, G9a inh 10µM, 12-LOX inh inactive, HP1b chromo inh inactive and BAZ2B block 22µM.
Screening CCCN1CCN(C(=O)c2noc3c2COc2ccc(C)cc2-3)CC1 returned PLK1 PBD block inactive, JMJD2A Tudor inh inactive, 12-LOX inh inconclusive, HP1b chromo inh inactive and BAZ2B block inactive.
For CCN(CCCNC(=O)CC(C(=O)N1CCc2ccccc21)n1ccnc1)c1cccc(C)c1 (stereo not given) the results were PLK1 PBD block inactive, JMJD2A Tudor inh 50µM, G9a inh inconclusive, 12-LOX inh inactive, HP1b chromo inh inactive and BAZ2B block inactive.
Screening Cc1c(C(=O)NC2CCS(=O)(=O)C2)oc2ccccc12 (stereo not given) returned PLK1 PBD block inactive, JMJD2A Tudor inh inactive, G9a inh 45µM, 12-LOX inh inactive, HP1b chromo inh inactive and BAZ2B block inactive.
Screening COc1ccc(-n2nnnc2C(CCSC)N2CCN(C/C=C/c3ccccc3)CC2)cc1 (stereo not given) returned PLK1 PBD block inactive and 12-LOX inh inactive.
Screening CC(/C=N/NC(=O)c1nnn(-c2nonc2N)c1CN(C)C)=C\c1ccco1 returned PLK1 PBD block inactive, JMJD2A Tudor inh inactive, G9a inh 79µM, 12-LOX inh inactive, HP1b chromo inh inactive and BAZ2B block inactive.
O=C(O)c1cccc(Cl)n1 was read as PLK1 PBD block inactive, JMJD2A Tudor inh inactive[11.4 µM], G9a inh 40µM, 12-LOX inh inactive, HP1b chromo inh inactive and BAZ2B block inactive.
Fc1ccc2c(c1)nc1n2[C@@H](CN(Cc2ccccn2)Cc2ccccn2)COC1 was read as 12-LOX inh inactive.
`Cc1cc(C)c2c(n1)oc1c(=O)n(CC(=O)N3CCOCC3)cnc12` gave 12-LOX inh inactive.
For C#CCOCCOCCOCCNc1nc(N2CCOCC2)nc(N2CCN(C(=O)CCCCCCCCCCNC(=O)[C@H]([C@@H](C)CC)n3cc(CCCCN=C(N)N)nn3)CC2)n1 the results were PLK1 PBD block inactive, JMJD2A Tudor inh inactive, G9a inh inactive[2.33 µM], 12-LOX inh inconclusive, HP1b chromo inh inactive and BAZ2B block inconclusive.
`Cc1noc(C)c1CCC(=O)NC1CC(=O)N(CC2CCCCC2)C1` (stereo not given) gave 12-LOX inh inactive.
Screening COc1ccc(NC(=O)c2nc3nc(C)cc(C(F)F)n3n2)cc1OC returned PLK1 PBD block inactive, JMJD2A Tudor inh inactive, G9a inh inactive, 12-LOX inh inactive, HP1b chromo inh inactive and BAZ2B block inactive.
`CCCN1CCN(CCCNC(=O)c2ccc3c(c2)NC(=O)c2ccccc2S3)CC1` gave PLK1 PBD block inactive, JMJD2A Tudor inh inactive, G9a inh inactive, 12-LOX inh inactive, HP1b chromo inh inactive and BAZ2B block inactive.
`CN(C)C(=S)SCC(=O)NC(=O)NCc1ccccc1` gave 12-LOX inh inactive.
For CCCC(C1=C(O)CC(C)(C)CC1=O)C1C(=O)CC(C)(C)CC1=O (stereo not given) the results were PLK1 PBD block inconclusive, JMJD2A Tudor inh inactive, G9a inh 28µM, 12-LOX inh inconclusive, HP1b chromo inh inactive and BAZ2B block inactive.
COc1cccc(NC(=O)CSc2nccn2-c2cccc(OC)c2)c1 was read as PLK1 PBD block inactive, JMJD2A Tudor inh inconclusive, G9a inh 40µM, 12-LOX inh inactive, HP1b chromo inh inactive and BAZ2B block inconclusive.
`Cc1ccc(C(=O)CCC(=O)Nc2ncccc2O)cc1` gave PLK1 PBD block inactive, JMJD2A Tudor inh inconclusive, G9a inh inactive, 12-LOX inh inactive, HP1b chromo inh inactive and BAZ2B block 79µM.
`COc1ccc(OC)c(CNC(=O)c2nccnc2N)c1` gave 12-LOX inh inactive.
CC(=O)N(C)c1ccc(N=Cc2cc3c(cc2[N+](=O)[O-])OCO3)cc1 was read as PLK1 PBD block inactive, JMJD2A Tudor inh inactive, 12-LOX inh inactive and HP1b chromo inh inactive.
`N=c1c(S(=O)(=O)c2ccccc2)cc2c(=O)n3ccccc3nc2n1CCCN1CCOCC1` gave PLK1 PBD block inactive, JMJD2A Tudor inh inactive, G9a inh 79.4µM, 12-LOX inh inconclusive, HP1b chromo inh inactive and BAZ2B block inactive.
Screening Cc1cc(C)c(S(=O)(=O)Nc2cccc3nsnc23)c(C)c1 returned PLK1 PBD block inactive, JMJD2A Tudor inh inactive, G9a inh 3.2µM, 12-LOX inh inconclusive, HP1b chromo inh inactive and BAZ2B block inactive.
`C=CCSc1nc2sc(C)c(C)c2c(=O)n1CC=C` gave PLK1 PBD block inactive, JMJD2A Tudor inh inactive, G9a inh 5.6µM, 12-LOX inh inactive, HP1b chromo inh inactive and BAZ2B block inactive.
For CCSc1nc2ccccc2n1C(=O)Oc1ccccc1 the results were PLK1 PBD block inactive, JMJD2A Tudor inh inactive, G9a inh inactive, 12-LOX inh inactive, HP1b chromo inh inactive and BAZ2B block inactive.
